The record followed here is PubChem BioAssay (NCATS).

Common to all, as to experiment: qHTS profiling for inhibitors of Plasmodium falciparum proliferation (AID 504749); also: nearly all actives have a fitted effect of over 60% in size
What all share (details): P. falciparum in erythrocytes, SYBR Green DNA, 72 h; series mostly up to 28.7 µM

The subject of test [1] is P94_40. The gist of the method:
(§1)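 P. falciparum-infected erythrocytes (0.3% parasitemia, 2.5% hematocrit final) were exposed to compounds for 72 h at 37 C in 5% CO2, then lysed with SYBR Green buffer overnight at room temperature; parasite DNA fluorescence was normalized to artemisinin and DMSO controls.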

The subject of test [2] is PAD. The gist of the method: as §1
The test system of test [3] is PC15. The gist of the method: as §1
The test system of test [4] is PC26. The gist of the method: as §1
Test [5] has as its system PC49. The method, boiled down:
as §1

Test [6] has as its system SC27B. The method, boiled down:
as §1

Test [7] has as its system TAB109. The method, boiled down:
as §1

In test [8] the test system is TAB113. The gist of the method:
as §1

Test [9] deals with TAB165. The gist of the method:
as §1

Test [10] relates to W2. The method, boiled down: as §1

The structures appear in SMILES notation. Records with an inconclusive call do not appear. The source made the active and inactive calls. Calls follow the shape of the dose curve; as a rule, active = well fitted inhibition curve with a large enough effect; inconclusive = small, poorly fitted or top-dose-only effect; inactive = flat fitted curve, though single readings scatter.
Potency is read from the fitted curve at half-maximal effect.

Consider `CCCCCCCCCCCCCCCCOP(=O)([O-])OCC[N+](C)(C)C`, for which the Potency entry in test [1], in test [2], in test [3], in test [4], in test [5] and in test [6] was “inactive” each time. For the same compound, the Potency result in test [7], in test [8] and in [9] was “inactive” throughout.
Regarding `CCCCOc1ccc(OCCCN2CCOCC2)cc1`, the Potency result in test [1], in test [2], in [3], in test [4], in test [5] and in test [6] was “inactive” throughout. Also, the Potency entry in test [7], in test [8], in [9] and in [10] was “inactive” throughout.
On to `Cc1cc(O)c(C(C)C)cc1Cl`, for which the Potency result in test [1], in [2], in test [3], in test [4], in test [5] and in test [6] was “inactive” throughout. For the same compound, the Potency result in test [7] and in test [8] was “inactive” throughout.
As for `CC(C)(Oc1ccc(Cl)cc1)C(=O)O`, the Potency entry in test [1], in [2], in test [3], in [4], in test [5] and in test [6] was “inactive” each time. The Potency result in [7], in [8], in [9] and in test [10] was “inactive” throughout.
On to `CCN1CCC[C@H]1CNC(=O)c1c(OC)ccc(Br)c1OC`, for which the Potency result in test [1], in test [2], in test [3], in test [4], in [5] and in test [6] was “inactive” each time. Also, the Potency entry in [7], in [8] and in test [9] was “inactive” each time.
For the compound `COc1cc(NS(C)(=O)=O)ccc1Nc1c2ccccc2nc2ccccc12`, the Potency is 2510 nM (active) in test [1]; 1410 nM (active) in test [2]; 2820 nM (active) in [3]; 5360 nM (active) in test [4]; 3160 nM (active) in [5]; 2240 nM (active) in test [6]. Besides, the Potency is 3160 nM (active) in test [7], 2000 nM (active) in test [8], 2240 nM (active) in [9] and 2130 nM (active) in test [10].
As for `CC(Cc1cccc(C(F)(F)F)c1)NCCOC(=O)c1ccccc1` (stereo unspecified), the Potency result in test [1], in test [2], in [3], in test [4], in [5] and in [6] was “inactive” in each case. In addition, the Potency result in [7], in [8] and in [9] was “inactive” each time.
As to `Nc1ccc(C(=O)Nc2ccccc2N)cc1`, the Potency entry in test [1], in test [2], in test [3], in test [4], in test [5] and in test [6] was “inactive” each time. Moreover, the Potency entry in test [7], in [8] and in test [9] was “inactive” throughout.
On to `CC(=O)Nc1c(I)cc(I)c(C(=O)O)c1I`, for which the Potency entry in test [1], in test [2], in test [3], in [4], in test [5] and in test [6] was “inactive” throughout. Moreover, the Potency entry in test [7], in [8], in test [9] and in [10] was “inactive” throughout.
As to `Oc1ccc(Cl)c2cccnc12`, the Potency result in test [1], in [2], in [3], in [4], in test [5] and in test [6] was “inactive” each time. For the same compound, the Potency entry in test [7], in test [8] and in [9] was “inactive” each time.
Turning to `O=C(Nc1ccc(Oc2ccc(Cl)cc2)c(Cl)c1)c1cc(I)cc(I)c1O`, the Potency result in test [1], in test [2], in [3], in [4], in [5] and in test [6] was “inactive” in each case. For the same compound, the Potency entry in [7] and in [8] was “inactive” throughout.
Regarding `COc1ccc(C2C(=O)c3ccccc3C2=O)cc1`, the Potency entry in test [1], in test [2], in [3], in [4], in test [5] and in test [6] was “inactive” each time. For the same compound, the Potency entry in [7], in test [8], in test [9] and in [10] was “inactive” throughout.
Turning to `CN(C)/N=N/c1nc[nH]c1C(N)=O`, the Potency result in test [1], in [2], in test [3], in test [4], in test [5] and in [6] was “inactive” each time. Also, the Potency entry in [7], in test [8], in [9] and in test [10] was “inactive” in each case.
Regarding `COc1cc2c(cc1OC)C(=O)C(CC1CCN(Cc3ccccc3)CC1)C2` (stereo unspecified), the Potency entry in test [1], in test [2], in test [3], in test [4], in test [5] and in [6] was “inactive” each time. The Potency entry in test [7] and in [8] was “inactive” each time.
Turning to `O=C(OCCOCCO)c1ccccc1Nc1cccc(C(F)(F)F)c1`, the Potency result in test [1], in test [2], in test [3], in [4], in test [5] and in test [6] was “inactive” throughout. The Potency result in test [7], in test [8], in test [9] and in test [10] was “inactive” in each case.
Turning to `CCn1cc(C(=O)O)c(=O)c2cnc(N3CCCC3)nc21`, the Potency result in test [1], in test [2], in test [3], in test [4], in test [5] and in test [6] was “inactive” each time. Besides, the Potency result in test [7], in test [8], in test [9] and in test [10] was “inactive” throughout.
As to `CCOC(=O)c1cccc(N)c1`, the Potency entry in [1], in test [2], in test [3], in test [5], in [6] and in test [7] was “inactive” throughout. The Potency result in test [8] and in [9] was “inactive” throughout. The Potency in test [4] is 16900 nM (active).
Consider `N[C@H](CO)C(=O)O`, for which the Potency entry in test [1], in [2], in test [3], in test [4], in test [5] and in [6] was “inactive” each time. The Potency result in [7], in [8], in test [9] and in [10] was “inactive” each time.
Consider `CCCCOc1cc(C(=O)NCCN(CC)CC)c2ccccc2n1`, for which the Potency entry in test [1], in test [2], in [3], in [4], in test [5] and in [6] was “inactive” in each case. Besides, the Potency entry in test [7], in test [8] and in test [9] was “inactive” each time.
In the case of `O=C(O)CNC(=O)c1ccccc1`, the Potency entry in [1], in test [2], in [3], in [4], in [5] and in test [6] was “inactive” each time. Besides, the Potency entry in test [7], in [8], in [9] and in test [10] was “inactive” throughout.
For `CCN1CCN(c2cc3c(cc2F)c(=O)c(C(=O)O)cn3C2CC2)CC1`, the Potency result in [1], in test [2], in test [3], in [4], in [5] and in test [6] was “inactive” each time. The Potency result in test [7], in [8] and in test [9] was “inactive” throughout.
`O=C1OC(c2ccc(O)cc2)(c2ccc(O)cc2)c2ccccc21`: the Potency result in [1], in [2], in test [3], in [4], in test [5] and in test [6] was “inactive” throughout. Also, the Potency result in test [7], in test [8], in test [9] and in test [10] was “inactive” throughout.
